Measurements reported in PubChem BioAssay (NCI).
This is part of a sample that, as a whole, favours compounds with a hit. Of some 83,000 tested, about 20% had one in any assay.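 Step 1: grow cells in 96-well plates. Step 2: add test compound at a single concentration. Step 3: incubate 48 h. Step 4: record percent growth.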 Values without a mark were called inactive. Activity calls are given as the source filed them. Rule for the calls: active = growth percent below 10; inactive = the rest.

Columns and labels:
Experiment in all cases: NCI-60 one-dose screen, 48 h (100 = growth as untreated, 0 = no growth, -100 = all killed)
Conditions in all cases: 10 µM unless noted
[1] = tested on: NCI-H23 lung
[2] = tested on: NCI-H322M lung
[3] = tested on: HOP-62 NSCLC
[4] = tested on: NCI-H460 lung
[5] = tested on: HOP-92 NSCLC
[6] = tested on: NCI-H522 lung
[7] = tested on: A549/ATCC NSCLC
[8] = tested on: COLO 205 colon
[9] = tested on: 786-0 renal
[10] = tested on: NCI-H226 lung

| SMILES | growth [1] | growth [2] | growth [3] | growth [4] | growth [5] | growth [6] | growth [7] | growth [8] | growth [9] | growth [10] [%] |
| --- | --- | --- | --- | --- | --- | --- | --- | --- | --- | --- |
| COc1ccc(C2CC(n3nnnc3-c3ccccc3)=NN2)cc1 (centres undefined) | 82% | 69.9% | 78.4% | 71.2% | 80.1% | 47.1% | 60.2% | 91.8% | – | – |
| COc1ccc(C(=O)c2cc3c(N)c(C(=O)Nc4ccc(Br)cc4)sc3nc2C)cc1 | 82.7% | 78.9% | 21.2% | 50% | 66.1% | 39.6% | 79.5% | 85.9% | 58.2% | – |
| Cc1nc2sc(C(=O)Nc3ccccc3)c(N)c2cc1C(=O)c1ccc(C(F)(F)F)cc1 | 93.5% | 102% | 91.1% | 70.2% | 116% | 89.1% | 42.8% | – | 95.3% | – |
| CS(=O)(=O)OCCN(CCOS(C)(=O)=O)c1ccc(/C=N/Nc2ccc([N+](=O)[O-])cc2[N+](=O)[O-])cc1 | 73.6% | 94.5% | 92.8% | 37.5% | 71.8% | 91.5% | 80.8% | 90% | 101% | – |
| C=C1C(=O)O[C@H]2[C@H]1CC/C(COC(=O)/C=C/c1c[nH]c3ccccc13)=C\CC[C@@]1(C)O[C@@H]21 | -53% (active) | -48.2% (active) | -73.5% (active) | -70.8% (active) | -91.4% (active) | -63.1% (active) | -78.7% (active) | – | -90.4% (active) | – |
| Cn1ncc2c(Nc3ccccc3Cl)nc(Cl)nc21 | 100% | 87.3% | 98.2% | 114% | 72.8% | 40.5% | 103% | 127% | 103% | – |
| CN1CCN(CCCOc2ccc3ncnc(Nc4ccc(Oc5cccc(C(F)(F)F)c5)c(Cl)c4)c3c2)CC1 | 44.4% | 11.3% | 1.07% (active) | -66.9% (active) | 29.4% | -3.31% (active) | 21.5% | -51.8% (active) | -81% (active) | – |
| O=C(OCc1nc2nc(Cl)nc(N3CCOCC3)c2[nH]1)n1ccnc1 | 40.7% | 65.4% | 30.4% | 3.6% (active) | -66.7% (active) | -66% (active) | 48.4% | -65.3% (active) | -81.4% (active) | – |
| Cc1nc2sc(C(=O)Nc3cccc(Br)c3)c(N)c2cc1C(=O)c1ccc(C(F)(F)F)cc1 | 75.1% | 65.7% | 60.6% | 63.7% | 80% | 84.7% | 74.7% | 86.7% | 86.4% | – |
| COc1cccc(CCC(=O)c2cc3c(N)c(C(=O)Nc4cccc(Cl)c4C)sc3nc2C)c1 | 37.4% | 43.6% | 36.4% | 7.76% (active) | 48% | 12.1% | 27.3% | – | 25.9% | – |
| CC(C)Cc1ccc(C(C)C(=O)NCc2c[nH]c3ccc(Cl)cc23)cc1 (centres undefined) | 98% | 99.7% | 99.7% | 99.7% | 79.8% | 87.2% | 89% | 107% | 95.8% | – |
| FC(F)(F)Oc1cccc(-c2cc(NCCCCCCNc3cc(-c4cccc(OC(F)(F)F)c4)nc4ccc(N5CCCC5)cc34)c3cc(N4CCCC4)ccc3n2)c1 | -19.9% (active) | -79.3% (active) | -14% (active) | -52.1% (active) | -23.9% (active) | -49.5% (active) | -75% (active) | -51.9% (active) | -83.4% (active) | – |
| COc1ccc(C(=O)c2cc3c(N)c(C(=O)Nc4cccc(Cl)c4)sc3nc2C)cc1 | 35.1% | 57.2% | 44.9% | 13.1% | 86.9% | -4.67% (active) | 32.3% | -1.48% (active) | 51.6% | – |
| O=S(=O)(NCCCNc1nccc(-c2c(-c3ccc(F)c(O)c3)nc3sccn23)n1)c1ccc(F)cc1 | 2.45% (active) | 5.97% (active) | 19.9% | 6.31% (active) | 6.16% (active) | -9.08% (active) | 10.2% | 11.5% | 14.1% | – |
| FC(F)(F)c1cccc(Oc2ccc(Nc3ncnc4ccc(OCCCN5CCOCC5)cc34)cc2Cl)c1 | – | – | 62.3% | 14.2% | 41.5% | 35.1% | 49.4% | 47% | 44.6% | 84.7 |
| CCN1C(=O)/C(=c2\sc3n(c2=O)NC2C(N=3)N(CC)C(=O)N2CC)c2ccccc21 (centres undefined) | – | 47% | 43.1% | 18% | 21.6% | 15% | 38.9% | 14.8% | 38.2% | – |
| Nc1nnc2cc(Cl)ccc2n1 | – | 94.5% | 115% | 115% | 65.6% | – | 108% | 103% | 129% | 92 |
| Fc1ccc(C2CC(c3cccc(Nc4ccncc4)c3)=NN2c2ccc(Cl)cc2)cc1 (centres undefined) | – | 78% | 64.9% | -53.9% (active) | 52.2% | 83.1% | 52.6% | -59.8% (active) | 104% | 91.4 |
| COc1ccc(-c2nc(SCC(C)C)nc(N/N=C(/C)c3ccc(OC)c(OC)c3)c2C#N)cc1 | – | 79.7% | 86.9% | 65.9% | 38.4% | 80.8% | 99.8% | 110% | 96.9% | 94.1 |
| COc1ccccc1N1CCN(C(=O)c2ccc3nc(NC(=O)c4ccc(NCCc5ccccc5)c([N+](=O)[O-])c4)sc3c2)CC1 | – | 91.5% | 82.9% | – | 81.9% | 80.4% | 91.3% | 100% | 110% | 87.4 |
| C=C1C(=O)O[C@H]2[C@H]1CC/C(CNC(=O)/C=C/c1ccccc1F)=C\CC[C@@]1(C)O[C@@H]21 | – | 73.9% | 74.5% | 56.2% | -28.2% (active) | -73.5% (active) | 52.9% | -45% (active) | -58.4% (active) | 71.9 |
| CN1C2CCC1CN(c1cnc(C(=O)Nc3cc(F)cc4cccnc34)cn1)C2 | – | 74.6% | 88.6% | 83.4% | 81.2% | 24.4% | 87.5% | 10.4% | 51.8% | – |
| CC(=O)N1N=C(c2cccc(Nc3ccncc3)c2)CC1c1ccc2c(c1)OCO2 (centres undefined) | – | 105% | 89.4% | – | 72.1% | 96.5% | 93.9% | 84.3% | -93.4% (active) | 94.6 |
| Fc1ccccc1CSc1ncnc2nc[nH]c12 | – | 131% | 93.4% | 97.8% | 122% | 54% | 104% | 103% | 106% | 109 |
| CC(C)Cc1ccc(C(C)C(=O)NCc2ccc(Cn3c(=O)sn(-c4ccc(Cl)cc4)c3=O)cc2)cc1 (centres undefined) | – | 90.2% | 85.7% | 61.1% | 75.7% | 91.9% | 75.4% | 74% | 85.3% | 82.6 |
| C#CCn1cc(C=C2C(=O)NC(=S)NC2=O)c2cc(Cl)ccc21 | – | 80.3% | -5.32% (active) | 14.6% | 48.4% | 51.1% | 98.3% | 33.2% | -54.2% (active) | 61.6 |
